The values below come from PubChem BioAssay.

In test [1] the test system is Plasmodium falciparum Sir2 (PF13_0152, Sir2A). The test is described as follows: pfSir2 binders on small-molecule microarrays, primary screen, biochemical, small-molecule microarray, 635 nm fluorescence (AID 1098).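 Also: score merges spot fluorescence intensity with its signal-to-noise ratio.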 Conditions: small-molecule microarray binding, fluorescence 635 nm; higher = more signal.
Test [2] in a line: small-molecule microarray binders of probe aDKK1, primary screen, biochemical, biotinylated probe, 635/667 nm fluorescence (AID 1099).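 Also: score merges 667nm spot fluorescence with signal to noise across triplicate slides.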 Conditions: higher = more signal.
Test [3] in a line: small-molecule microarray binders of probe aCHRDL2, primary screen, biochemical, biotinylated probe, 635/667 nm fluorescence (AID 1100). Conditions: higher = more signal.
The nature of test [4]: splicing luciferase reporter signal modulators, primary screen, spliceosome inhibition project, cell-based, HEK293, splice +/- reporter (AID 1101).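 Also: HEK293 cells carrying a splicing-competent luciferase reporter gene; test concentration not given here.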 Conditions: luminescence, 24 h, higher = more signal, called active from +8 up or from −8 down. (A reporter such as luciferase makes a cellular process visible.)
Test [5] concerns the target Fibroblast growth factor 10 (Homo sapiens) (UniProt O15520). The test can be described thus: FGF10 binders on small-molecule microarrays, primary screen, biochemical, small-molecule microarray, 635 nm fluorescence (AID 1102). Particulars: FGF10 binding, fluorescence 635 nm, higher = more signal.
Test [6] relates to glycogen synthase kinase-3 (GSK3A per assay name; protocol says GSK3B). The test can be described thus: GSK3 binders on small-molecule microarrays, primary screen, biochemical, small-molecule microarray, 635 nm fluorescence, GSK3A (AID 1103). Also: the record names both GSK3A and GSK3B. Particulars: small-molecule microarray binding, fluorescence 635 nm; higher = more signal.
Test [7] has as its target Epidermal growth factor receptor (Homo sapiens) (UniProt P00533). The test can be described thus: EGFR binders on small-molecule microarrays, primary screen, biochemical, small-molecule microarray, 635 nm fluorescence (AID 1104).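 Also: score merges 667 nm emission intensity with spot signal to noise over triplicate slides.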 Conditions: EGFR binding, higher = more signal.
Test [8] deals with Follistatin-related protein 3 (Homo sapiens) (UniProt O95633). The test is described as follows: FSTL3 binders on small-molecule microarrays, primary screen, biochemical, small-molecule microarray, 635 nm fluorescence (AID 1105).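 Also: score merges emission near 667 nm and signal to noise per printed spot across three slides.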 Conditions: FSTL3 binding, higher = more signal.
Chain of Follistatin-related protein 3 (Homo sapiens) (O95633 whole entry, looked up): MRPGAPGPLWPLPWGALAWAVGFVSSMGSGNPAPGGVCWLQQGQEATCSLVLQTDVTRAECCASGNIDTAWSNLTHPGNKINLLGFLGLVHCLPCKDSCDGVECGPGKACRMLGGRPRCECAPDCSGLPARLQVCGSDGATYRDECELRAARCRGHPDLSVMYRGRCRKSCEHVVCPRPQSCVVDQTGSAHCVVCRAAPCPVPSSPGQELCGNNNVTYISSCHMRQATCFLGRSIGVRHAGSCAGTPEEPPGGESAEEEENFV
Test [9] addresses Dickkopf-related protein 1 (Homo sapiens) (UniProt O94907). The test can be described thus: DKK1 binders on small-molecule microarrays, primary screen, biochemical, small-molecule microarray, 635 nm fluorescence scan (AID 1106).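 Also: score merges emission near 667 nm with signal to noise over three replicate slides.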 Conditions: DKK1 binding, higher = more signal.
For test [10], the system named is Inhibin beta A chain (activin A). The test is described as follows: INHBA (activin A) binders on microarrays, primary screen, biochemical, small-molecule microarray, 635 nm fluorescence scan (AID 1107).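 Also: mouse activin A protein probed at 4.33 µg/mL on printed slides; score merges bound-protein fluorescence near 667 nm with spot signal-to-noise.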 Particulars: small-molecule microarray binding, higher = more signal.
Test [11] deals with Human papillomavirus type 1a protein E7 (residues 44-93). The test can be described thus: HPV1a E7 fragment binders on microarrays, primary screen, biochemical, small-molecule microarray, residues 44-93, 635 nm fluorescence (AID 1108).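 Also: E7 fragment applied at 1 µg/mL in TBST for 1 h at 4 C; score combines spot fluorescence with its signal to noise ratio.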 Particulars: small-molecule microarray binding, fluorescence 635 nm; higher = more signal.
The nature of test [12]: modulators of HCV replicon luciferase signal, primary screen, HCV replication inhibitor project, Huh7 cells, luciferase reporter (AID 1109).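 Also: huh7 hepatoma cells harbouring a luciferase neomycin HCV replicon reporter; luciferase luminescence as measure of HCV replicon replication; test concentration not given here.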 Particulars: 48 h, higher = more signal. In general terms: In antiviral work, replicon cells carry a viral genome segment that copies itself.
Test [13] has as its target Left-right determination factor 2 (Homo sapiens) (UniProt O00292). The test can be described thus: LEFTY2 binders on small-molecule microarrays, primary screen, biochemical, small-molecule microarray, 635 nm fluorescence scan (AID 1110). Particulars: LEFTY2 binding, higher = more signal.
Test [14] deals with Calmodulin-1 (Homo sapiens) (UniProt P0DP23). The test is described as follows: CALM1 binders on microarrays, EGTA buffer, profiling panel, biochemical, small-molecule microarray, Cy5-labelled CALM1 (AID 1111).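 Also: labelled calmodulin applied in Tris saline Tween buffer holding calcium plus EGTA and DTT.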 Conditions: Cy5-CALM1 binding fluorescence, higher = more signal.
The target is the same in test [15]. The test is described as follows: calcium-bound CALM1 binders on microarrays, profiling panel, artefact control for SMM control-protein annotation, biochemical, small-molecule microarray, Cy5-labelled CALM1, plus calcium (AID 1112).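 Also: score merges spot fluorescence with signal to noise from triplicate slides.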 Conditions: Cy5-CALM1 binding fluorescence, higher = more signal.
Test [16] in a line: small-molecule microarray binders of probe aWnt5a, primary screen, biochemical, biotinylated probe, 635/667 nm fluorescence (AID 1113).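 Also: score merges 667 nm fluorescence intensity with signal-to-noise per printed feature.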 Particulars: higher = more signal.
Test [17] is described as follows: small-molecule microarray binders of probe aShh, primary screen, biochemical, biotinylated probe, 635/667 nm fluorescence (AID 1114).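 Also: probe is biotin-labelled aShh protein from a stem cell growth factor screen; measures binding of labelled protein to compounds printed on the slide; score merges feature fluorescence at 667 nm with signal-to-noise.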 Particulars: higher = more signal.
Test [18] can be described thus: small-molecule microarray binders of probe aNog, primary screen, biochemical, biotinylated probe, 635/667 nm fluorescence (AID 1115).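 Also: probe is biotinylated aNog protein used at 0.15 µg/mL for 1 h at 4 C; z-score combines 667 nm fluorescence of each spot with its signal to noise.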 Particulars: higher = more signal.
Test [19] concerns the target Torsin-1A-interacting protein 1 (Homo sapiens) (UniProt Q5JTV8). The test is described as follows: LAP1 binders from COS7 cell lysate, primary screen, small-molecule microarray, 635/667 nm fluorescence (AID 1116). Particulars: COS7-hLAP1 lysate binding, 635 nm fluorescence, higher = more signal.
Test [20] addresses Alpha-bungarotoxin (Bungarus multicinctus) (UniProt P60615). The test can be described thus: alpha-bungarotoxin binders on microarray, profiling panel, artefact control for SMM control protein annotation, biochemical, small-molecule microarray, Alexa647 label, 635/667 nm fluorescence (AID 1117). Conditions: alpha-BTX-A647 binding fluorescence, higher = more signal.

The structures appear in SMILES notation. Calls of active or inactive are those of the source.

Chain of Torsin-1A-interacting protein 1 (Homo sapiens) (Q5JTV8 whole entry, looked up): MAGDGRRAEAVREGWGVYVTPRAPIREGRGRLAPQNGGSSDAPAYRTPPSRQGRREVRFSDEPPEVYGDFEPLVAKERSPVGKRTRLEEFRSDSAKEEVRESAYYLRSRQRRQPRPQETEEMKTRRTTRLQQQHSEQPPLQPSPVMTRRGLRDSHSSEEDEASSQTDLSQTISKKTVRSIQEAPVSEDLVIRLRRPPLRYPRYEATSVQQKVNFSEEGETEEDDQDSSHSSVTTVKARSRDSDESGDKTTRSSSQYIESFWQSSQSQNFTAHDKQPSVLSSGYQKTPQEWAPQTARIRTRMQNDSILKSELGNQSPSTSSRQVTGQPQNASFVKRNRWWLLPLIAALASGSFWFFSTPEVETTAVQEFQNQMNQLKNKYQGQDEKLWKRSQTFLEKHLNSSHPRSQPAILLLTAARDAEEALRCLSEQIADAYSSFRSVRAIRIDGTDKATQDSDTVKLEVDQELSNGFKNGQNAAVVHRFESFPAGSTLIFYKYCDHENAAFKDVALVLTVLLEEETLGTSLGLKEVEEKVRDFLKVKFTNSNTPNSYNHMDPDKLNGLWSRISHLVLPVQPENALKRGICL
Chain of Left-right determination factor 2 (Homo sapiens) (O00292 whole entry, looked up): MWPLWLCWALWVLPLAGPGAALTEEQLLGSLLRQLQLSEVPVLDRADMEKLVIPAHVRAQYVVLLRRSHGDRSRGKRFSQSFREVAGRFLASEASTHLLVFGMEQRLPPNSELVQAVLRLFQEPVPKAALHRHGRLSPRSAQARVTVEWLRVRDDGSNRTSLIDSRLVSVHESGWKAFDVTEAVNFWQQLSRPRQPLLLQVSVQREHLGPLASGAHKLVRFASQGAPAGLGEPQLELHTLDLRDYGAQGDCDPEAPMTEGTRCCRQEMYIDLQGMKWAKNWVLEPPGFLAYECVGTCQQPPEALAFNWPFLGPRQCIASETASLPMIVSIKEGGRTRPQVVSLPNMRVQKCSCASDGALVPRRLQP
Chain of Alpha-bungarotoxin (Bungarus multicinctus) (P60615 whole entry, looked up): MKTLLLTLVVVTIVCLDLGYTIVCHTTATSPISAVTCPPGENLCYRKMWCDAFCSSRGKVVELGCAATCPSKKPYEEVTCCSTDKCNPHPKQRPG
Chain of Dickkopf-related protein 1 (Homo sapiens) (O94907 whole entry, looked up): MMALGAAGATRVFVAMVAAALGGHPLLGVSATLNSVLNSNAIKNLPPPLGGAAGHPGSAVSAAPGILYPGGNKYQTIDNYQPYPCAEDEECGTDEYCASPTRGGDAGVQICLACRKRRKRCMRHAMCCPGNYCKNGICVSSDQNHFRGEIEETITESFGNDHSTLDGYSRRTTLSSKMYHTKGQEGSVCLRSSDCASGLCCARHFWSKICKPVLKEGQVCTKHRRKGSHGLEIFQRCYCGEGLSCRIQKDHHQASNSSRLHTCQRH
Chain of Epidermal growth factor receptor (Homo sapiens) (P00533 whole entry, looked up): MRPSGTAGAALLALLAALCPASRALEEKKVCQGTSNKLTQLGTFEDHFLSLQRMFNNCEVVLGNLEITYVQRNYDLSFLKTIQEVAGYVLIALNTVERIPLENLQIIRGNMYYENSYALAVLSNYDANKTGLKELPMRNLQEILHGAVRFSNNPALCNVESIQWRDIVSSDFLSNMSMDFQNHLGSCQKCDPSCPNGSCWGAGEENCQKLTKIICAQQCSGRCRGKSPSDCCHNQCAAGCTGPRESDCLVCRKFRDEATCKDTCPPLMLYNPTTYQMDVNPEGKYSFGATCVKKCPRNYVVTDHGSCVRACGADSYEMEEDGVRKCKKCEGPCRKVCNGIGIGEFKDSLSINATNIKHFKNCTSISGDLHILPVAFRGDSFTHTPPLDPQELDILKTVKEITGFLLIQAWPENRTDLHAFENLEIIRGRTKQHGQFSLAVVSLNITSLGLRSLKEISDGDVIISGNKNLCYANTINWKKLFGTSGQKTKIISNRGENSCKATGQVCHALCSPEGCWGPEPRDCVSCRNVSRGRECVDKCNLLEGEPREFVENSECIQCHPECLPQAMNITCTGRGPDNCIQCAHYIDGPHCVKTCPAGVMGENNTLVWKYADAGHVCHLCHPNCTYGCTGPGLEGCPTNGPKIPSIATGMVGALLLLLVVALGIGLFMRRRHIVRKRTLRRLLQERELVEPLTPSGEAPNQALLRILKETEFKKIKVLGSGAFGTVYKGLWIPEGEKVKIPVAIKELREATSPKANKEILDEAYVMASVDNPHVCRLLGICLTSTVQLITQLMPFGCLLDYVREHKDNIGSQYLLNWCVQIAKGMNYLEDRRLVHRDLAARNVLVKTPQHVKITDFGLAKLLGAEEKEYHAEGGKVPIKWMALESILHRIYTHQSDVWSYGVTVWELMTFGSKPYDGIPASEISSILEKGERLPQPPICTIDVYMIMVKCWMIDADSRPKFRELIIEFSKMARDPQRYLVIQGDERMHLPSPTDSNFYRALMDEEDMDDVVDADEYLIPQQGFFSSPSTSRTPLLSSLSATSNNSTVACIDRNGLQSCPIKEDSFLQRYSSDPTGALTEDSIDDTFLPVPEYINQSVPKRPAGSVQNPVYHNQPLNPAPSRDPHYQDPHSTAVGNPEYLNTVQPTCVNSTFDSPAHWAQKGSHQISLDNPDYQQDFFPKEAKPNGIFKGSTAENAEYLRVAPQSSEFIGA
Chain of Fibroblast growth factor 10 (Homo sapiens) (O15520 whole entry, looked up): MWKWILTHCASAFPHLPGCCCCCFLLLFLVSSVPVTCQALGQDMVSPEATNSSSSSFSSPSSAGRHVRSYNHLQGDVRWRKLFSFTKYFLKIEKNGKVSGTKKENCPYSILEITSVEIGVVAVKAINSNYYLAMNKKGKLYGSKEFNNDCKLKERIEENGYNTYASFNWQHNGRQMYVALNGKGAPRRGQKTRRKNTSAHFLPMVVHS

For `C=C(C1=CCN(S(=O)(=O)c2ccc(C)cc2)C1)[C@@H](OC(C)=O)[C@@H]1CCCN1S(=O)(=O)c1ccccc1[N+](=O)[O-]`, the composite z-score in test [1] was 1.55; in [2], -0.362; in test [3], -0.254; in [5], 0.0611; in test [6] it was -0.297; in test [7], -0.0578. The composite z-score in test [8] was -0.114; in test [9], -0.239; in test [10], 1.2; in [11] it was -0.38; in test [13], -0.0476; in test [14], -0.765. The composite z-score in test [15] was -0.856; in test [16], -0.208; in [17], 0.0469; in test [18] it was 0.353; in test [19] it was 0.156; in test [20], -1.48. The z-score in test [4] was -3.24 (inactive); in test [12], -4.62.

Turning to `CC(C)(C)OC(=O)CC[C@]1(C(=O)NCc2ccccc2)COC(c2ccc(OCCCO)cc2)=N1`, the composite z-score in test [1] was 1.31; in test [2] it was 1.07; in test [3] it was 1.21; in test [5] it was 0.361; in test [6], 0.319; in test [7], -0.716. For the same molecule, the composite z-score was -0.334 in test [8]; -1.17 in test [9]; 0.469 in test [10]; 0.326 in test [11]; -0.632 in test [13]; 0.98 in test [14]. Also, the composite z-score in test [15] was 1.11; in test [16] it was -0.001; in [17], -0.138; in [18], 1.31; in test [19] it was 2.07; in test [20], 2.47. In addition, the z-score in test [4] is -0.264 (inactive); in test [12], -0.605.

For the molecule `C#CCN1C(C(=O)OCC)OC[C@H]1c1ccccc1` (stereo not given in full), the composite z-score is 0.312 in test [1]; 0.461 in test [2]; -0.502 in [3]; 0.388 in [5]; -0.0229 in [6]; 0.421 in test [7]. Further, the composite z-score was 0.901 in test [8]; 0.428 in test [9]; -0.352 in [10]; 1.35 in [11]; 0.677 in [13]; -0.128 in test [14]. In addition, the composite z-score in test [15] was -0.605; in test [16], -0.175; in test [17] it was -0.167; in [18], -0.21; in test [19], 1.49; in test [20], 0.327. For the same molecule, the results for the z-score in test [4] and in [12] were -0.577 (inactive) and -0.354, respectively.

For `O=C(N1CCCCC1)[C@@]1(Cc2ccccc2)N=C(c2ccc(OCCCO)cc2)O[C@H]1c1ccccc1`, the composite z-score is 1.43 in test [1]; 1.26 in [2]; 1.31 in [3]; 0.942 in test [5]; 0.258 in test [6]; -0.32 in [7]. The composite z-score in test [8] is 0.606; in test [9], 0.0474; in test [10] it was 0.766; in [11], 0.73; in test [13], -0.458; in [14] it was 2.45. Besides, the composite z-score was determined as 1.09 in test [15]; 0.801 in test [16]; 0.106 in test [17]; 1.9 in [18]; 2.95 in test [19]; 3.12 in [20]. Besides, the z-score in [4] was -1.96 (inactive); in test [12], -2.94.

With `CCOC(=O)C[C@H]1[C@H](OC(=O)c2ccc(-c3ccccc3)cc2)[C@@H](NC(=O)C2CCCCC2)c2cc(OCCCO)ccc2N1C(=O)c1ccc2ccccc2n1`, the composite z-score in test [1] is 0.13; in test [2], 0.414; in test [3], 0.111; in test [5], 0.651; in [6], 0.708; in test [7] it was 0.0502. The composite z-score in test [8] was 0.392; in test [9], 1.12; in test [10], -0.167; in test [11], 1.19; in test [13], 0.197; in [14], 1.24. The composite z-score in test [15] was 0.854; in test [16] it was 0.0102; in [17], -0.0133; in test [18], 0.037; in [19], 0.729; in test [20], 0.608. Moreover, the z-score in [4] was -1.65 (inactive); in test [12], -0.241.

Consider `CC(=O)OC(C/C=C\B1OC(C)(C)C(C)(C)O1)c1ccccc1` (stereo not given), for which the composite z-score in [1] is -0.552; in test [2], -0.264; in test [3], 0.281; in test [5], -0.704; in test [6], -0.138; in test [7] it was 0.247. Also, the composite z-score is 0.173 in [8]; 0.0618 in [9]; 1.38 in test [10]; -0.328 in test [11]; 0.149 in [13]; -1.33 in test [14]. The composite z-score in [15] was -0.664; in test [16], -0.152; in [17], -0.0813; in test [18], -0.405; in test [19] it was -0.0001; in test [20], -0.236. The z-score in test [4] was -2.42 (inactive); in test [12], 0.386.
